# From the supplement of paper PMC11732987, “Enantioselective OTUD7B fragment discovery through chemoproteomics screening and high-throughput optimisation” (Communications Chemistry, 2025)
# Values without a mark were called inactive.
# Compound: ClCC(=O)N[C@H]1CCCc2ccccc12
# Experiment: log2 ratio of Biotin-Ahx-Ub-VS probe labelling (compound/DMSO); higher = less target engagement, active = hit call of the paper (q ≤ 0.05, log2 ratio ≤ -1)
# Conditions: compound concentration: 50uM; treatment time: 3 h
# Summary of the method: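 DUBs in HEK293T lysate were labelled with Biotin-Ahx-Ub-VS (0.5 µM final, 1 h) after a 3 h treatment with compound at 50 or 200 µM or with DMSO, done in triplicate on 495 µg of lysate per sample. NeutrAvidin-enriched proteins were digested with LysC and trypsin and run by diaPASEF LC-MS/MS. Median-normalised label-free quantities gave average base-two log ratios of compound to DMSO by unpaired t-test, restricted to proteins with at least 2 unique peptides.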
# UniProt Q9UPT9, sequence (Q9UPT9 whole entry): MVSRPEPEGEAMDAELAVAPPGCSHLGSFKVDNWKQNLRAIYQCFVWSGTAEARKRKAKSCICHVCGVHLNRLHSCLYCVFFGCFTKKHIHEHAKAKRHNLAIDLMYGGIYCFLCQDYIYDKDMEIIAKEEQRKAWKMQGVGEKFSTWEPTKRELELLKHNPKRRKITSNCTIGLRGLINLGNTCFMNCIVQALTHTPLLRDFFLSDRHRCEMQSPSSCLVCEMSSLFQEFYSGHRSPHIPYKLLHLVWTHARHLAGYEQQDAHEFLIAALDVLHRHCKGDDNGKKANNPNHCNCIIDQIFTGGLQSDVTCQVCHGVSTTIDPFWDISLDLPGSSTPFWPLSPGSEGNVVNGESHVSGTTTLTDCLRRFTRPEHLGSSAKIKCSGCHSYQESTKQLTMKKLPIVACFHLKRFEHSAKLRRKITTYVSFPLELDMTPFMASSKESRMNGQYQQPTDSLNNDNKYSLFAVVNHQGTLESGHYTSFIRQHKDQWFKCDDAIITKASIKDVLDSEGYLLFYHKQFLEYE
# UniProt Q9UHP3, sequence (Q9UHP3 whole entry): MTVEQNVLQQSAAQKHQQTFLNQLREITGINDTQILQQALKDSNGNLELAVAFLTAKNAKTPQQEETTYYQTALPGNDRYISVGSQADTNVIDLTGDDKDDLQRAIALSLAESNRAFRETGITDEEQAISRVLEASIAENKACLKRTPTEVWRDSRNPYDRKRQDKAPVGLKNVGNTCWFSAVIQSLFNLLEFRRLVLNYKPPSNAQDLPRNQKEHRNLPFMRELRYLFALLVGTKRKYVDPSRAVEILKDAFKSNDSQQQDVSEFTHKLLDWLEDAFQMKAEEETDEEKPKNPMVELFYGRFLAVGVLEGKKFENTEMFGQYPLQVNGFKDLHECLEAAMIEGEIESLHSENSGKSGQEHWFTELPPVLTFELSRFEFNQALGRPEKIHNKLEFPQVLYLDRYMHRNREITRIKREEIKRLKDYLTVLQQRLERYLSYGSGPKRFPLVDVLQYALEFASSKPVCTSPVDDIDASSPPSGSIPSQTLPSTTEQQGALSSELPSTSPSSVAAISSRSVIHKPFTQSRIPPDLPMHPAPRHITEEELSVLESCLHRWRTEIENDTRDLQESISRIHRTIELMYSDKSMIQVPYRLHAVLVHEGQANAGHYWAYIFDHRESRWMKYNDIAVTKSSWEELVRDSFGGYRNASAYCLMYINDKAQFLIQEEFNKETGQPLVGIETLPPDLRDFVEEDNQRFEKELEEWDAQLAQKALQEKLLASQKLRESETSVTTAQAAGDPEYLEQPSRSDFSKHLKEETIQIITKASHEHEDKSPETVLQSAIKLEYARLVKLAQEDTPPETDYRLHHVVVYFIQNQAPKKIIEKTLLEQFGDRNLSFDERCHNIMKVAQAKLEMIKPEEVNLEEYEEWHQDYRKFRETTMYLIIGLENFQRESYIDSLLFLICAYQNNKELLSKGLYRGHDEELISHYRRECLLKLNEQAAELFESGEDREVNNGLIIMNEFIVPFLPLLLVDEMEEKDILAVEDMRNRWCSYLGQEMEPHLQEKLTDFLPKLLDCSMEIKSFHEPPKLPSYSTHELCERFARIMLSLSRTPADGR
# UniProt Q93009, sequence (Q93009 whole entry, looked up): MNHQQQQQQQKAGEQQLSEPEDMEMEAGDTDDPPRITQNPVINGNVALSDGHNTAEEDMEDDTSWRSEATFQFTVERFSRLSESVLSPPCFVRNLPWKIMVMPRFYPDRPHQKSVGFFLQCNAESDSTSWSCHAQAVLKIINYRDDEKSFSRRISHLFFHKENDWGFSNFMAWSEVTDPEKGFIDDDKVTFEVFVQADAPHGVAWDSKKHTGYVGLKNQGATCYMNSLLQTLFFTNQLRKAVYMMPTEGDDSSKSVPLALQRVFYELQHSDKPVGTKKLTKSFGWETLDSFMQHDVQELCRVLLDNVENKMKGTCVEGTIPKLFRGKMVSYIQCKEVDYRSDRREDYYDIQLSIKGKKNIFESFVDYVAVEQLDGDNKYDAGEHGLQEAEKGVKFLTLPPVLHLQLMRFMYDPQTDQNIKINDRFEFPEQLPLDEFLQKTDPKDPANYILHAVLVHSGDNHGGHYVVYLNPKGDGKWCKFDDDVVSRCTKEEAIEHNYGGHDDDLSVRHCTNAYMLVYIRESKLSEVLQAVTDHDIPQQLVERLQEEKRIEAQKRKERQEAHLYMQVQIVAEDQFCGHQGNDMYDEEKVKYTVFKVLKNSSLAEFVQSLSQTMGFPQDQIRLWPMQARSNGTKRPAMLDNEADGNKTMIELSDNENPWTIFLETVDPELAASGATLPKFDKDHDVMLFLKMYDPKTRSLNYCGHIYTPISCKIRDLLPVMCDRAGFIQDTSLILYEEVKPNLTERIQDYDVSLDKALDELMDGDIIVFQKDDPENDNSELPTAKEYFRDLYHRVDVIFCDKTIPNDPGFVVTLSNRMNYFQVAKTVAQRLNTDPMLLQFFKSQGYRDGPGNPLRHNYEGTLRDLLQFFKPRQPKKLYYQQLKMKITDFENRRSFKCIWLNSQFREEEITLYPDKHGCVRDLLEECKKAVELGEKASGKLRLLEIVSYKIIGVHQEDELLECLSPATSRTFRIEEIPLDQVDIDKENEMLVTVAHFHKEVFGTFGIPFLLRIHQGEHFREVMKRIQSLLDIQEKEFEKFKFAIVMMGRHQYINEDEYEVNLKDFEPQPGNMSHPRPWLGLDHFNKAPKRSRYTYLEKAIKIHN
# UniProt Q6GQQ9, sequence (Q6GQQ9 whole entry): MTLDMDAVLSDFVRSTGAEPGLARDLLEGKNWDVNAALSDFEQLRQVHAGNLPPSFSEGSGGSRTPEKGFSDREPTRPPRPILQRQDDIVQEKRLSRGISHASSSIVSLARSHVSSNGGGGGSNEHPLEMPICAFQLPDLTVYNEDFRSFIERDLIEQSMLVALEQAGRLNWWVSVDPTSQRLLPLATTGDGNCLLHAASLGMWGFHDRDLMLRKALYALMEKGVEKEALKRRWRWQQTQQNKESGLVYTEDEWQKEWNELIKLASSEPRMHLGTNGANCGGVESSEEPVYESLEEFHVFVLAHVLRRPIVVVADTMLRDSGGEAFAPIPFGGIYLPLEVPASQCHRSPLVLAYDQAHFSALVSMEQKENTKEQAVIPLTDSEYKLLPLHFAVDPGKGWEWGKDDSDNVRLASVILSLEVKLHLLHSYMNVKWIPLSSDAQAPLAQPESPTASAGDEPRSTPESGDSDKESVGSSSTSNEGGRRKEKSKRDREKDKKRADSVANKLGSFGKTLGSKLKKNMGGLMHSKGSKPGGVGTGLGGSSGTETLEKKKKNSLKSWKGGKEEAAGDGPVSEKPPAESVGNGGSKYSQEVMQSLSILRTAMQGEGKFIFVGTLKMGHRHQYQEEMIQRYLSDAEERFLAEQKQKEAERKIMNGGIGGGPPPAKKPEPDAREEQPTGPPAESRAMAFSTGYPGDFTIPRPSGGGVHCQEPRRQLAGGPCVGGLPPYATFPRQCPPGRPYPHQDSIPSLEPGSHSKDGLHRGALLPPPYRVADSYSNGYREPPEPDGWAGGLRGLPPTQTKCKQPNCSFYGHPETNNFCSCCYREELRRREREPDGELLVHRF
# UniProt Q96FW1, sequence (Q96FW1 whole entry): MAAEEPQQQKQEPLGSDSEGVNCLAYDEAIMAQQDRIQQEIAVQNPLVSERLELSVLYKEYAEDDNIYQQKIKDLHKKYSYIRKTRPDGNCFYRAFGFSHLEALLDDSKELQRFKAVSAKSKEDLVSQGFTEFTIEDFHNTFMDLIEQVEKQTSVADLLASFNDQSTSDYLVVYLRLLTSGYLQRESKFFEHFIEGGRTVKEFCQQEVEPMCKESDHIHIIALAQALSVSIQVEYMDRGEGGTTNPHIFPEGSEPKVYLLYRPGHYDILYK
# UniProt Q70EL2, sequence (Q70EL2 whole entry): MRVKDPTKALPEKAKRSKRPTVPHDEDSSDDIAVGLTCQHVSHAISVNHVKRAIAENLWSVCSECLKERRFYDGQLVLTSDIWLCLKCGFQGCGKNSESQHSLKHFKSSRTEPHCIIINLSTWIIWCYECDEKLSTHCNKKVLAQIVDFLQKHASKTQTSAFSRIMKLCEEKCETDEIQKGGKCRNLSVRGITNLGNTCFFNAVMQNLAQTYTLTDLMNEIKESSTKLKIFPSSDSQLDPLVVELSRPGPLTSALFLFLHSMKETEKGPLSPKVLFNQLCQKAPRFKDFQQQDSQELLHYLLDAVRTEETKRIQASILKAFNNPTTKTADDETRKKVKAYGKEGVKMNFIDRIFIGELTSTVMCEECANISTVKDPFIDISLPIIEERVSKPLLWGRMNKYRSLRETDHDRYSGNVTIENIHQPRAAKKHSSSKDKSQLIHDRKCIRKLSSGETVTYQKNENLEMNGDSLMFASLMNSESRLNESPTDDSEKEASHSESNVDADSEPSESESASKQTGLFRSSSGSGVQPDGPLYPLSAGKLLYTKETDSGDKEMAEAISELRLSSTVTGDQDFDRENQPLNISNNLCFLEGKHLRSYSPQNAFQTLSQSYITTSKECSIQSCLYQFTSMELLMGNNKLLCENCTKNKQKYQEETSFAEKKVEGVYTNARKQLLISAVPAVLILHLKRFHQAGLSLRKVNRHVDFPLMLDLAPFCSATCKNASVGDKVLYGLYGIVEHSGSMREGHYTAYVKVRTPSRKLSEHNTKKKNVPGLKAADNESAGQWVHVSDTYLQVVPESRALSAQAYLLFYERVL
# UniProt P62068, sequence (P62068 whole entry): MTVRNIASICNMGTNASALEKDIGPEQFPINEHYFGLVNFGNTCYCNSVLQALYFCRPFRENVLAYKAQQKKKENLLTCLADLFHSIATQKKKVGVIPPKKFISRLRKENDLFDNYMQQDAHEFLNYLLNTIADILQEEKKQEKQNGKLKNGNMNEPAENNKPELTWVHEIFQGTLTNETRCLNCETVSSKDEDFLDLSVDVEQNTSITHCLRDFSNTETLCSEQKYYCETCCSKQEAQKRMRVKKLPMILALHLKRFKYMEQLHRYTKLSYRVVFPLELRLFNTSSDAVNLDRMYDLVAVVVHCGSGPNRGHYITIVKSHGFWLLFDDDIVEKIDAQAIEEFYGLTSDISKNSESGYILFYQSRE
row,Target,log2 ratio of Biotin-Ahx-Ub-VS probe labelling
1,USP54 (UniProt Q70EL1),-1.58 (active)
2,UniProt Q5T2D3,-0.0344
3,USP28 (UniProt Q96RU2),-0.259
4,UniProt Q70EL2,0.0625
5,USP22 (UniProt Q9UPT9),0.101
6,OTUD6B (UniProt Q8N6M0),-0.00611
7,EIF3F (UniProt O00303),-0.292
8,USP36 (UniProt Q9P275),-0.0619
9,USP16 (UniProt Q9Y5T5),0.221
10,UCHL5 (UniProt Q9Y5K5),-0.0983
11,OTUD7B (UniProt Q6GQQ9),-5.19 (active)
12,USP14 (UniProt P54578),0.115
13,USP7 (UniProt Q93009),0.0324
14,USP34 (UniProt Q70CQ2),-0.0266
15,OTUB1 (UniProt Q96FW1),0.0292
16,USP9X (UniProt Q93008),0.0465
17,COPS5 (UniProt Q92905),-0.289
18,USP10 (UniProt Q14694),-0.162
19,USP46 (UniProt P62068),-0.00597
20,YOD1 (UniProt Q5VVQ6),0.362
21,BAP1 (UniProt Q92560),-0.684
22,UniProt P51784,0.124
23,USP25 (UniProt Q9UHP3),-0.809
24,UniProt Q9UGI0,-0.182

# Same assay, conditions: compound concentration: 200uM; treatment time: 3 h
row,Target,log2 ratio of Biotin-Ahx-Ub-VS probe labelling
1,USP54 (UniProt Q70EL1),-0.206
2,UniProt Q5T2D3,-0.199
3,USP28 (UniProt Q96RU2),-0.947
4,UniProt Q70EL2,-0.323
5,USP22 (UniProt Q9UPT9),-0.302
6,OTUD6B (UniProt Q8N6M0),-0.364
7,EIF3F (UniProt O00303),0.0431
8,USP36 (UniProt Q9P275),-0.0962
9,USP16 (UniProt Q9Y5T5),0.339
10,UCHL5 (UniProt Q9Y5K5),-0.443
11,OTUD7B (UniProt Q6GQQ9),-5.13 (active)
12,USP14 (UniProt P54578),-0.537
13,USP7 (UniProt Q93009),-0.432
14,USP34 (UniProt Q70CQ2),0.046
15,OTUB1 (UniProt Q96FW1),-0.0965
16,USP9X (UniProt Q93008),-0.214
17,COPS5 (UniProt Q92905),-0.229
18,USP10 (UniProt Q14694),0.0178
19,USP46 (UniProt P62068),-0.413
20,YOD1 (UniProt Q5VVQ6),-0.265
21,BAP1 (UniProt Q92560),-1.69 (active)
22,UniProt P51784,-0.322
23,USP25 (UniProt Q9UHP3),-1.97 (active)
24,UniProt Q9UGI0,-0.337
